Assay [1] in a line: CCTE_Shafer_MEA_dev_AB: CCTE's Alamar Blue Assay for Cytotoxicity in the Neural Network Formation Assay, Shafer Lab (AID 2284083; active means hit-call score of the fitted dose curve at least 0.9, where 1 is the maximum;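 further: resazurin reduction fluorescence as viability of cultured neurons; twelve days of exposure from plating with re-dosing on DIV 5 and 9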). The essentials:
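Rat cortical primary cultures, 1.5 x 10^5 cells/well on MEA; continuous compound exposure over 12 days of network development, re-dosed with full medium change DIV 5 and 9. Alamar Blue fluorescence; loss of signal = cytotoxicity vs DMSO baseline.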

The nature of assay [2]: CCTE_Shafer_MEA_dev_mutual_information_norm: CCTE's Neural Network Formation Assay for Mutual Information Normalization, Shafer Lab (AID 2284091).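 On AC50: mutual information between electrodes summarised as area under curve across four recording days; potency is for a decrease in mutual information relative to DMSO.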 The essentials:
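Primary rat cortical neurons on PEI-coated 48-well MEA plates, 1.5 x 10^5 cells/well, exposed from day 0 through day 12 with re-dosing at DIV 5 and 9. Mutual information between electrodes recorded days 5, 7, 9, 12; trapezoidal AUC, loss-of-signal fit versus DMSO.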

Assay [3] can be described thus: CCTE_Shafer_MEA_dev_correlation_coefficient_mean: CCTE's Neural Network Formation Assay for Mean Correlation Coefficient, Shafer Lab (AID 2284093).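 On AC50: well mean pairwise spike train correlation integrated as AUC over recording days 5 to 12; potency fitted for loss of correlation relative to DMSO vehicle wells.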 An outline of the steps:
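Rat cortical cultures, 1.5 x 10^5 cells/well, dosed from day 0 for 12 days. Spontaneous spikes recorded DIV 5/7/9/12; electrode-pair correlation coefficients averaged, AUC taken. Fit in loss direction vs DMSO.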

A short description of assay [4]: IUF_NPC1b_proliferation_BrdU_72hr: Leibniz Research Institute for Environmental Medicine (IUF) 72-hour Neural Progenitor Cell Bromodeoxyuridine (BrdU) Proliferation Assay (NPC1b) (AID 2284207). An outline of the steps: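 BrdU luminescence ELISA quantified DNA synthesis over the last 16 h of a 72 h exposure, fitted against DMSO. Primary hNPC spheres from gestational week 16-19 cortex grown with EGF/FGF at 37C, pH 7.2-7.6.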

Assay [5] can be described thus: IUF_NPC1a_proliferation_area_72hr: Leibniz Research Institute for Environmental Medicine (IUF) 72-hour Neural Progenitor Cell Proliferation Area Assay (NPC1a) (AID 2284208). The essentials:
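Proliferation is scored as sphere area gain in primary human fetal neural progenitors treated for 72 h in EGF/FGF-containing medium. Viability, LDH and BrdU readouts come from the same wells.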

Assay [6] is described as follows: IUF_NPC1_viability_72hr: Viability Assessment at 72 hours in the Leibniz Research Institute for Environmental Medicine (IUF) Neural Progenitor Cell Proliferation Assay (NPC1) (AID 2284209). An outline of the steps:
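Human fetal-cortex neural progenitor spheres (0.25–0.35 mm, one per well) grown in EGF/FGF proliferation medium at 37C, pH 7.2-7.6, exposed 72 h without renewal; viability read as alamar blue resazurin-to-resorufin fluorescence relative to DMSO.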

Assay [7] can be described thus: CCTE_Mundy_HCI_Cortical_Synap_Neur_Matur_NeuriteSpotCountPerNeuriteLength: CCTE's Synaptogenesis and Neurite Maturation Assay in rat cortical cells for Neurite Spot Count per Neurite Length, Mundy Lab (AID 2284210). The essentials: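 Rat primary cortical cultures, AraC added at DIV 5 to suppress glia; chemical exposure from DIV 7 to DIV 12. Fixed cells stained for MAP2 and synaptophysin plus Hoechst; synaptophysin puncta per neurite length quantified by high-content imaging, relative to DMSO.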

Assay [8] is described as follows: CCTE_Mundy_HCI_Cortical_Synap_Neur_Matur_BPCount: CCTE's Synaptogenesis and Neurite Maturation Assay in rat cortical cells for Branch Point Count, Mundy Lab (AID 2284211). An outline of the steps: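 Branch point number is quantified by automated imaging of fluorescently labelled neurites and synapses in rat primary cortical neurons exposed from DIV 7 to DIV 12. Activity is analysed relative to DMSO negative control.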

The nature of assay [9]: CCTE_Mundy_HCI_Cortical_NOG_NeuriteCount: CCTE's Neurite Outgrowth Assay in rat cortical cells for Neurite Count, Mundy Lab (AID 2284212).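 Further: cells fixed about two days after chemical exposure began.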 The essentials:
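Neurite number per cell from high-content imaging of betaIII-tubulin immunostaining, with Hoechst nuclear counterstain.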

Assay [10] in a line: CCTE_Mundy_HCI_Cortical_NOG_NeuriteLength: CCTE's Neurite Outgrowth Assay in rat cortical cells for Neurite Length, Mundy Lab (AID 2284213).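 On AC50: neurites imaged about 48 to 50 h after chemical exposure began.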 The essentials: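 Neurite length was read by high-content imaging of βIII-tubulin-labelled neurites in rat primary cortical cultures. Activity was fitted relative to DMSO.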
Assay [11] in a line: CCTE_Mundy_HCI_Cortical_Synap_Neur_Matur_NeuriteLength: CCTE's Synaptogenesis and Neurite Maturation Assay in rat cortical cells for Neurite Length, Mundy Lab (AID 2284214). The essentials: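 Rat primary cortical cells were plated, treated with AraC at DIV 5 to arrest glial growth, then chemical-dosed with media change at DIV 7 through DIV 12. Fixed cells stained for MAP2, synaptophysin and Hoechst; neurite length quantified by high-content imaging.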

Assay [12] can be described thus: CCTE_Mundy_HCI_Cortical_Synap_Neur_Matur_SynapseCount: CCTE's Synaptogenesis and Neurite Maturation Assay in rat cortical cells for Synapse Count, Mundy Lab (AID 2284218). The essentials:
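Rat primary cortical cells in 96-well plates received AraC at DIV 5 and were dosed with chemicals at DIV 7 with media change, through DIV 12 (288.33 h). Synapses per neuron counted by high-content imaging of MAP2/synaptophysin/Hoechst staining, versus DMSO baseline.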

Assay [13] in a line: CCTE_Mundy_HCI_Cortical_Synap_Neur_Matur_NeuriteCount: CCTE's Synaptogenesis and Neurite Maturation Assay in rat cortical cells for Neurite Count, Mundy Lab (AID 2284222).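 On outcome: exposure from day 7 to day 12 in vitro with readout at day 12.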 The essentials: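 Primary rat cortical cells were plated, treated with AraC at DIV 5, then exposed to chemicals from DIV 7 through DIV 12. After fixation and immunostaining for MAP2 and synaptophysin, imaging quantified neurites, with DMSO as the negative control.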

Assay [14] is described as follows: CCTE_Mundy_HCI_Cortical_Synap_Neur_Matur_CellBodySpotCount: CCTE's Synaptogenesis and Neurite Maturation Assay in rat cortical cells for Cell Body Spot Count, Mundy Lab (AID 2284223). The essentials: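 Synapse number at neuronal cell bodies was quantified as synaptophysin puncta per neuron in rat cortical cultures exposed from DIV 7 to DIV 12. Values were normalised to DMSO.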

Assay [15] can be described thus: TAMU_PeakParms_SingleDonor1434_Chronotropy: Texas A&M University (TAMU) 1.5-hr Human Induced Pluripotent Stem Cell (iPSC)-derived Cardiomyocytes Calcium (Ca+2) Flux Assay for Cardiotoxicity: Chronotropy (changes in peak frequency) (AID 2284217). The settings on record: actives raise or lower the signal. The essentials: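 iPSC-CMs, donor 1434; 4 conc (0.2–100 uM), 0.5% v/v DMSO, 90 min, 37C/5% CO2; Ca2+ flux fluorescence → peak.freq.avg; peak.freq.avg = 0 dropped; bidirectional fit vs DMSO; EC05 POD.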

A short description of assay [16]: CCTE_Mundy_HCI_hN2_NOG_NeuriteCount: CCTE's Neurite Outgrowth Assay in human hN2 cells for Neurite Count, Mundy Lab (AID 2284219; active means hit-call score of the fitted dose curve at least 0.9, where 1 is the maximum). An outline of the steps:
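In this morphology assay, hNP1-derived neurons received test chemical 2 h post-plating and were fixed two days later in warm paraformaldehyde/sucrose containing Hoechst 33342. Neurites, labelled by rabbit anti-βIII-tubulin (1:800) and Alexa Fluor-488 (1:500), were counted automatically.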

The nature of assay [17]: CCTE_Mundy_HCI_hN2_NOG_NeuriteLength: CCTE's Neurite Outgrowth Assay in human hN2 cells for Neurite Length, Mundy Lab (AID 2284220; active means hit-call score of the fitted dose curve at least 0.9, where 1 is the maximum). An outline of the steps:
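Read-out is neurite length from high-content imaging of βIII-tubulin/Alexa Fluor-488-labelled neurons, referenced to DMSO controls.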

The nature of assay [18]: CCTE_Mundy_HCI_hN2_NOG_NeuronCount: CCTE's Neurite Outgrowth Assay in human hN2 cells for Neuron Count, Mundy Lab (AID 2284221; active means hit-call score of the fitted dose curve at least 0.9, where 1 is the maximum). The essentials: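 Read-out is the number of betaIII-tubulin-positive neurons imaged by automated high-content analysis, with DMSO as negative control.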

Where “and” joins values, the source holds several entries; their conditions need not be identical. Equal values may be shown once. Records with an inconclusive call do not appear. A structure can be active in one record and inactive in another. Calls of active or inactive are those of the source. How the source made its calls, unless noted: active means hit-call score of the fitted dose curve at least 0.9, where 1 is the maximum; inactive means score below 0.9.

With `CCCCOC(=O)c1ccccc1C(=O)OCCCC`, the molecule was called inactive in [1], in assay [2], in assay [3], in assay [4], in assay [5] and in assay [6]. The call in assay [9] and in [10] was inactive. Besides, the half-maximal activity concentration (AC50) in assay [7] was 84.1 µM (active); in assay [8], 50 µM (active); in assay [11] it was 64.7 µM (active); in assay [12], 50 µM (active); in assay [13] it was 85.8 µM (active); in [14], 89.5 µM (active).
`C=CC1(C)OC(=O)N(c2cc(Cl)cc(Cl)c2)C1=O` (stereo not given): the result in assay [1], in [2], in assay [4], in assay [5], in assay [6] and in assay [7] was inactive. Besides, the result in [8], in [9], in [10], in assay [11], in assay [12] and in assay [13] was inactive. Also, in [14], the outcome was inactive. The concentration at half-maximal activity (AC50) in assay [3] was 50 µM (active).
Regarding `Cc1c(F)c(F)c(COC(=O)C2C(/C=C(\Cl)C(F)(F)F)C2(C)C)c(F)c1F` (stereo not given), the AC50 in assay [1] was 17.4 µM (active); in [2], 302 nM (active); in [3], 0.61 µM (active).
Regarding `CCCCC(CC)COC(=O)c1ccccc1C(=O)OCC(CC)CCCC` (stereo not given), the AC50 in assay [1] is 12.4 µM (active); in [2], 1.59 µM (active) and 2.77 µM (active); in assay [3], 5.5 µM (active) and 7.56 µM (active); in assay [7], 8.06 µM (active) and 7.58 µM (active); in assay [8] it was 3.03 µM (active); in assay [10], 8.99 µM (active) and 15 µM (active). Moreover, the AC50 in assay [11] is 3.85 µM (active) and 4.26 µM (active); in assay [15], 50 µM (active); in assay [12] it was 6.28 µM (active) and 4 µM (active); in assay [13] it was 4.84 µM (active); in assay [14] it was 8.27 µM (active) and 7.64 µM (active). The result in assay [1], in assay [2], in assay [3], in [4], in [5] and in assay [6] was inactive. Moreover, the result in assay [16], in assay [17] and in assay [18] was inactive.
With `Cc1ccc(-c2c(Cl)nc(C#N)n2S(=O)(=O)N(C)C)cc1`, the AC50 in assay [1] was 50 µM (active); in assay [2] it was 15200 nM (active); in [3], 27.9 µM (active); in assay [4] it was 74.2 µM (active); in assay [5], 74.1 µM (active); in assay [6] it was 83 µM (active). Further, the AC50 in [7] was 73.3 µM (active); in [8] it was 71.1 µM (active); in assay [9], 72.9 µM (active); in assay [10] it was 85.3 µM (active); in assay [11], 85.7 µM (active); in assay [12], 74.3 µM (active). The AC50 in [13] is 80.2 µM (active); in assay [14], 87.8 µM (active).
